NS1 function inh: inhibitors of influenza NS1 protein function; AID 2326; 270,000 compounds, 0.4% hits; Potency, µM (doses to about 46.1 µM), for inactives: at the top dose activity, positive = more growth; calls by dose curve; also: potency is read from the fitted curve at half-maximal effect; actives are rising curves; nearly all actives have a fitted effect of over 50% in size
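Compounds were scored for reversing the slow growth caused by influenza A NS1 in S. cerevisiae, measured by optical density at 600 nm. Assay medium contained 2% galactose at pH 6.0; NS1-free yeast of the same strain were the positive control.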
AmpC inh no detg: inhibitors of E. coli AmpC beta-lactamase without detergent. AmpC nitrocefin hydrolysis, absorbance 480 nm, 0.0001% Triton. Potency, µM (doses to about 57.1 µM), for the others: at the top dose activity change, negative = inhibition, usual class: inhibitors. 330,000 compounds, 0.52% hits;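 also: potency is read from the fitted curve at half-maximal effect; plate controls were no compound for no effect and no enzyme for full effect; nearly all actives have a fitted effect of over 20% in size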
Target sequence (P00811 whole entry, looked up): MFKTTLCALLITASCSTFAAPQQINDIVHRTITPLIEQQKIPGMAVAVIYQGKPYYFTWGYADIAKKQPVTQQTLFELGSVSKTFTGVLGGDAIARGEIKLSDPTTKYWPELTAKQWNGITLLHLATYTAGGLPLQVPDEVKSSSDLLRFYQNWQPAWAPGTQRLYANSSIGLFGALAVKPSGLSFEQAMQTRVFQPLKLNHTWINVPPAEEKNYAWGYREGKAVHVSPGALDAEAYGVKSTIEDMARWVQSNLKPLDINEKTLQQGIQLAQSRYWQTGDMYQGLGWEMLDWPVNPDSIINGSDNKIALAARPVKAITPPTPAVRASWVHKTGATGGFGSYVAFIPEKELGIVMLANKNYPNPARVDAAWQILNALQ
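AmpC (5.3 nM in the dispensed reagent) in 20 mM phosphate pH 7.0 with 0.01% (detergent screen) or 0.0001% Triton X-100 was preincubated with compounds for 15 min at room temperature. Nitrocefin was then added from an 800 uM solution, and hydrolysis was followed at 480 nm.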
Cycloheximide cs: counter-screen hit for Shiga toxin inhibitors, cycloheximide | 300,000 compounds, 12% hits | AID 2314 | max response, % | cell reporter, cycloheximide protein synthesis inhibition counterscreen; in the data active = max response mostly above about 13%, no sharp cut-off; inactive = mostly below about 14%; also: read at 38.3 µM for the half of the compounds with a filed dose; 0% is about no effect
Shiga toxin inh: inhibitors of Shiga toxin in Vero cells. Vero cells, Shiga toxin protein synthesis inhibition reporter. inhibition, % at 38.7 µM. 290,000 compounds, 9.2% hits. AID 2315; in the data active = inhibition mostly above about 28%, no sharp cut-off; inactive = mostly below about 43%; also: 0% is about no effect
AmpC detergent: AmpC beta-lactamase inhibition with detergent present; AID 485294; Potency, µM (highest dose often 114 µM), for inactives: top-dose activity change, negative = inhibition, hits mostly inhibitors; P00811; AmpC hydrolysis of nitrocefin, absorbance 480 nm, 0.01% Triton; 370,000 compounds, 0.041% hits;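 also: potency is read from the fitted curve at half-maximal effect; 0% = no-compound wells and -100% = no-enzyme wells; nearly all actives have a fitted effect of over 25% in size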
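AmpC (5.3 nM in the dispensed reagent) in 20 mM phosphate pH 7.0 with 0.01% (detergent screen) or 0.0001% Triton X-100 was preincubated with compounds for 15 min at room temperature. Nitrocefin was then added from an 800 uM solution, and hydrolysis was followed at 480 nm.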
Active calls of the source: *; i = inactive; u = inconclusive; x = not tested or not shown; [ ] = another dose, or the depositor's remark. Shown is part of a subset that was picked to be rich in hits. Unless noted, calls follow the shape of the dose curve; as a rule, active = well fitted curve in the direction sought with a large enough effect; inconclusive = small, poorly fitted or top-dose-only effect, or another doubt; inactive = no such curve, though single readings can be large; an effect the other way counts as inactive or inconclusive.

SMILES	NS1 function inh	AmpC inh no detg	Cycloheximide cs	Shiga toxin inh	AmpC detergent
O=C(c1ccco1)N1CCN(c2ncnc3c2cnn3-c2ccccc2)CC1	-33%	19%	25*	41	-11%
COc1ccc(/C=N/Nc2nc(=O)[nH]nc2C)cc1[N+](=O)[O-]	-10%	-6%	7	6	-3%
COc1cc(NC(=O)Cc2c(C(=O)O)n(C)c3ccccc23)cc(OC)c1OC	x	-18%	-1	-8	1%
O=C(CCC(=O)c1cccs1)c1cccs1	11%	-26%	40*	34*	-9%
CCN1CCn2c3c(c4cccc(C)c42)CCCC31 (stereo not given)	7%	0%	-3	-5	-1%
Cc1nnc(NC(=O)C2CC(=O)N(C(C)c3ccccc3)C2)s1 (stereo not given)	3%	-7%	4	20	0%
COc1ccc2nc(NC(=O)c3cnccn3)sc2c1	9%	-18%	31*	119*	1%
C/C=C/c1ccc(OCC(=O)Nc2ccc(C(N)=O)cc2)c(OC)c1	x	-16%[11.4 µM]	1	-6	u
O=C(CCC(=O)NCCCc1ccccc1)NCCCc1ccccc1	u	57%	-3	9	13%
COc1ccc(CNC(=O)c2cc(-c3ccco3)on2)cc1	-15%	-21%	9	11	-15%
Cc1noc(C)c1CSCC(=O)N(C)CC(=O)Nc1ccccc1C(F)(F)F	x	-5%	x	x	u
COc1ccc(-n2c(=O)cc(N3CCN(c4ccccc4)CC3)[nH]c2=O)cc1	11%	-11%	60*	-12	-7%
COc1ccccc1N1CCN(C(CNC(=O)C(=O)NCCCN(C)C)c2cccnc2)CC1 (stereo not given)	x	x	x	x	20%
CCCCSc1nnc2c(n1)OC(C(=O)c1ccccc1)Nc1ccccc1-2 (stereo not given)	-1%	-20%	15*	25	-5%
CCOC(=O)c1[nH]c2ccccc2c1NC(=O)c1c(F)cccc1F	x	x	x	x	3%
Cc1cc(NC(=O)c2cccnc2Cl)ccc1NC(=O)c1cc2ccccc2o1	-6%	-2%	-2	25	-10%
CCN(C(=O)COC(=O)c1oc2ccccc2c1C)c1c(N)n(Cc2ccccc2)c(=O)[nH]c1=O	x	2%	x	x	u
CCc1ccc(NC(=O)[C@H](C)NC(=O)C2CCN(C(=O)[C@@H](N)Cc3ccccc3)CC2)cc1	6%	14%	16*	23*	-7%
CC(NC(=O)c1ccco1)c1nc(-c2ccc(C(C)(C)C)cc2)no1 (stereo not given)	-7%	28%	15	49*	8%
CC(C)c1ccc(O)c(NC(=S)NC(=O)c2ccc3c(c2)OCO3)c1	-27%	-48%	53*	99*	9%
O=C(O)c1cc(N/N=C/c2ccc(N3CCOCC3)cc2)ccc1Cl	-3%	u	59*	137*	-5%
CCC(C(=O)N1CCN(c2ncccn2)CC1)c1ccccc1 (stereo not given)	2%	-5%	26*	15	2%
O=C(O)c1cccc2c1C(=O)c1ccccc1-2	-36%	-20%	-2	6	3%
COc1ccccc1-c1cc2nc(C)c(CCC(=O)NCCc3ccc(SC)cc3)c(C)n2n1	x	x	x	x	-9%
Cc1ccc(NS(=O)(=O)Cc2ccccc2)cc1Cl	-31%	-22%	-1	-4	-14%
SMILES	NS1 function inh	AmpC inh no detg	Cycloheximide cs	Shiga toxin inh	AmpC detergent
O=c1[nH]c(/C=C/c2ccccn2)nc2ccccc12	-1%	-12%	56*	70*	3%
Cn1cc2cccc([N+](=O)[O-])c2n1	x	-2%	-6	-7	1%
Cc1ccnc(NC(=O)C2COc3ccccc3O2)c1 (stereo not given)	18%	-16%	65*	56*	4%
Cn1c(SCC(=O)c2ccc3c(c2)OCCO3)nnc1C1CC1	3%	-5%	18*	44*	-14%
COc1ccc(CC(=O)OCC(=O)NC2CCCCC2)cc1OC	x	-1%	x	x	x
Cc1ccc(NC(=O)CSc2nsc(SCC(=O)Nc3ccc(C)cc3C)c2C#N)c(C)c1	2%	-1%	-2	-2	-4%
Cc1cc(OCc2cc(C(=O)N(Cc3nccn3C)C(C)C)no2)cc(C)c1Cl	-17%	220%	26*	55*	u
CCCCN=Cc1c(C)[nH]n(-c2ccccc2)c1=S	x	29%	25*	34	3%
Cc1nc2ccc(NC(=O)COc3ccccc3F)cc2s1	x	-6%	31*	72*	5%
CC(C)(C)c1ccc(/C=N/NC(=O)c2ccccn2)cc1	-3%	4%	38*	42*	-4%
CCOc1cc(CNc2ncnc3nc[nH]c23)ccc1OC	-33%	u	-2	-5	-15%
Cc1ccccc1C(=O)NCCSc1ccccc1	-47%	-14%	32*	93	-3%
CCOC(=O)CN1C(=O)S/C(=C/C=C/c2ccc(N(C)C)cc2)C1=O	20%	-36%	30*	15	u
COc1ccc(/C=N/NC(=O)CCn2cnc3ccccc32)cc1	4%	0%	23	20	3%
O=C(CCSc1ccc(Cl)cc1)N1CCN(c2ncccn2)CC1	-53%	23%	17*	38	u
Nc1nonc1-c1nc2ccccc2n1CC(=O)Nc1ccccc1C(=O)O	x	x	x	x	-10%
Cc1cc(N=NC(=O)c2ccccc2O)c2ccccc2c1O	x	-27%	40*	126*	3%
Cc1ccc2sc(NC(=O)CSc3nc(C)cc(C)c3C#N)nc2c1	3%	-21%	47*	78*	-12%
CC1(C)CN=C(N(C(=O)Nc2ccccc2)c2ccccc2F)S1	2%	-15%	17*	62*	6%
O=C(NC(C(=O)N/N=C/c1ccncc1)c1n[nH]c(=O)c2ccccc12)c1ccccc1 (stereo not given)	-5%	-18%	-1	0	-3%
COc1ccccc1N1CCN(S(=O)(=O)CCNC(=O)CC2CCCCC2)CC1	x	u	x	x	-16%
N#Cc1nc(-c2ccccc2F)oc1NCCc1ccccc1	-33%	-35%	41*	37	u
CSc1ccc(/C=N/Nc2nc(C)cc(C)n2)cc1	x	-12%	42*	33*	4%
COc1ccc(OCc2cc(C(=O)N(C)Cc3nnc(C)o3)no2)c(Cl)c1	-6%	39%	29*	111*	u
O=C(NCc1ccccc1)c1ccc(NC(=O)c2ccccc2F)cc1	0%	-41%	-5	-9	-4%
SMILES	NS1 function inh	AmpC inh no detg	Cycloheximide cs	Shiga toxin inh	AmpC detergent
Fc1ccc(NC(=S)N2CCc3ccccc32)cc1	2%	-33%	15*	41*	-16%
Cc1cccc(NC(=S)N=Nc2c(O)[nH]c3ccccc23)c1	11%	32µM*	2	12	u
CC1(C)C(CSc2nc3ccccc3[nH]2)C1(Cl)Cl (stereo not given)	x	-36%	27	72*	3%
CCC/C(=N/NC(=O)c1cccc(Cl)c1)c1ccccc1	7%	-26%	59*	80*	-18%
COc1cccc(-n2c(=O)c3sc4ccccc4c3n(CC(=O)NC3CCCCC3)c2=O)c1	x	x	x	x	7%
O=C(CC1=NCCNC(c2ccccc2)C1)c1ccccc1O (stereo not given)	u	81%	32*	36*	8%

Compound activity deposited in PubChem BioAssay by National Center for Advancing Translational Sciences (NCATS).
